Here are results for 21 compounds from PubChem BioAssay (NCATS).

Each structure is given as a SMILES string. Several values for one entry are separate records, joined by “and”; a condition that tells them apart may be missing. Equal values may be shown once. Inconclusive results are not listed. Activity calls are given as the source filed them. Unless noted, the call rests on the fitted dose curve; in most records, active means well fitted curve in the direction sought with a large enough effect; inconclusive means small, poorly fitted or top-dose-only effect, or another doubt; inactive means no such curve, though single readings can be large; an effect the other way counts as inactive or inconclusive.

Test [1] is described as follows: Validation qHTS assay for inhibitors of Activation Induced Cytidine Deaminase (AID): UDG Counterscreen signal (AID 1347427). The procedure, abridged:
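Fluorescence at 560 nm excitation, 665 nm emission reports UDG signal after 250 mM NaOH (2x) addition and 30 min. Enzymes (AID 1 uM, UDG 2 U/mL, at 4/3x) preincubated 10 min with compound, then 4 h with 4x 250 nM DJC20/DJC23 substrate at room temperature.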

Test [2] is described as follows: Primary qHTS for inhibitors of La Crosse Virus (LACV) - induced cell death in SH-SY5Y cells (AID 1508616). Further: potency means the concentration at half of the fitted maximal effect. The method in brief:
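Cytopathicity rescue screen: compounds pinned onto SH-SY5Y cells, which are then infected with LACV (MOI 0.01) and held 6 days at 37C. Percent activity is scaled between infected DMSO control and uninfected DMSO control.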
Background: In qHTS, concentration-response curves come from the screen itself.

Test [3] addresses Calcium and integrin-binding protein 1 (Homo sapiens) (UniProt Q99828). Kind of test: Primary qHTS for Identification of Calcium Integrin Binding Protein 1 (CIB1) Competitor (AID 1508620).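 Further: GST tagged CIB1 binding a fluorescein labelled alphaIIb integrin peptide tracer; top concentration of the series differs between compounds.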 The method in brief: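 Fluorescence polarization competition: CIB1-GST (1 uM final) preincubated with compound 15 min at room temperature, then FITC-labeled alphaIIb peptide (100 nM final) added for another 15 min. Polarization read at Ex 480/Em 540.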

The nature of test [4]: Primary qHTS for small molecule stabilizers of the endoplasmic reticulum resident proteome: Secreted ER Calcium Modulated Protein (SERCaMP) assay (AID 1508630). The procedure, abridged:
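The SH-SY5Y reporter protocol was run at 3 concentrations up to 38.3 uM (primary) or 11 concentrations (follow-up): 16 h compound, 100 nM thapsigargin for 4 h, then extracellular luciferase luminescence.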

Test [5] can be described thus: Primary qHTS for inhibitors of nuclear receptor binding SET domain protein 2 (NSD2) in an isogenic RCH-ACV NSD2 p.E1099K mutant (9B) (AID 1645876). Further: nearly all actives have a fitted effect of over 70% in size. Further: potency means the concentration at half of the fitted maximal effect.
The nature of test [6]: Primary qHTS for inhibitors of nuclear receptor binding SET domain protein 2 (NSD2) in an RCH-ACV wild type WT cells (2C) (AID 1645877). Further: nearly all actives have a fitted effect of over 70% in size. Further: potency means the concentration at half of the fitted maximal effect.
Test [7] is described as follows: Confirmatory qHTS for small molecule stabilizers of the endoplasmic reticulum resident proteome: Secreted ER Calcium Modulated Protein (SERCaMP) assay (AID 1508628). Further: potency means the concentration at half of the fitted maximal effect; nearly all actives have a fitted effect of over 40% in size. The procedure, abridged: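 GLuc-SERCaMP-expressing SH-SY5Y cells, pretreated 16 h with compound, are challenged with thapsigargin to empty ER calcium stores; after 4 h, coelenterazine is added directly to the medium and luminescence is imaged.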

Another test addresses Papain (Carica papaya) (UniProt P00784). Briefly: Primary qHTS assay for inhibitors of the protease papain (AID 1645873).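 Further: papain turnover of Z-FR-AMC read as the AMC fluorescence gain over 10 min.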 Further: potency means the concentration at half of the fitted maximal effect.
Test [8] concerns the target N-terminal Xaa-Pro-Lys N-methyltransferase 1 (Homo sapiens) (UniProt Q9BV86). Briefly: Confirmatory qHTS for Inhibitors of N-terminal methyltransferase 1 (NTMT1): MTaseGlo Assay (AID 1645874). Further: potency means the concentration at half of the fitted maximal effect; nearly all actives have a fitted effect of over 65% in size. The procedure, abridged:
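Inhibition was derived from luminescence after SAH-to-ATP conversion, scaled between no-enzyme and DMSO wells, then fitted by 4-parameter Hill. Conditions: 125 nM NTMT1, 100 uM SAM, 1 uM SPKRIA, 30 min RT.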

Test [9] concerns the target Calcium and integrin-binding protein 1 (Homo sapiens) (UniProt Q99828). Kind of test: Validation qHTS for Identification of Calcium Integrin Binding protein 1 (CIB1) Competitor (AID 1508618). The method in brief:
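Fluorescence polarization with 1 uM CIB1-GST and 100 nM FITC-alphaIIb peptide in HEPES pH 7.4, NaCl, 5 mM CaCl2, Tween20. Compounds at up to 114 uM final, preincubated with protein 15 min; read after 15 min more at RT.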

Test [10] concerns the target Protein phosphatase 1D (Homo sapiens) (UniProt O15297). Briefly: Rhodamine-PBP qHTS Assay for Modulators of WT P53-Induced Phosphatase 1 (WIP1) (AID 1347425). The method in brief:
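WIP1 (5 nM final) was preincubated with compound for 1 hour at room temperature. It then dephosphorylated 10 uM VEPPL-pS-QETFS peptide in Tris-HCl pH 7.5 with 30 mM MgCl2. Released Pi was detected by 10 uM Rh-PBP fluorescence (ex 525/em 598 nm) read at 1-min intervals for 11 min, as delta f1 - f0.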

The target in test [11] is Cytochrome P450 2D6 (Homo sapiens) (UniProt P10635). Kind of test: Cytochrome P450 family 2 subfamily D member 6 (CYP2D6) small molecule antagonists: luciferase biochemical (cell-free) qHTS assay (AID 1645840; active means well fitted curve in the direction sought with a large enough effect in the repeat runs; an effect the other way counts as inactive or inconclusive; further: nearly all actives have a fitted effect of over 55% in size; further: potency means the concentration at half of the fitted maximal effect). The method in brief:
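P450-Glo CYP2D6 system: proluciferin substrate converted by enzyme to luciferin, read by luminescence proportional to activity. Enzyme-substrate mix with compound 10 min at room temperature, then NADPH regeneration 1 h before detection reagent.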

Test [12] addresses Cytochrome P450 2C9 (Homo sapiens) (UniProt P11712). Briefly: Cytochrome P450 family 2 subfamily C member 9 (CYP2C9) small molecule antagonists: luciferase biochemical (cell-free) qHTS assay (AID 1645842; active means well fitted curve in the direction sought with a large enough effect in the repeat runs; an effect the other way counts as inactive or inconclusive; further: nearly all actives have a fitted effect of over 55% in size; further: potency means the concentration at half of the fitted maximal effect). The method in brief: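 P450-Glo CYP2C9 system: proluciferin substrate with enzyme in mix containing 0.4% BSA, 10 min at room temperature, then NADPH regeneration solution added and incubated 1 h at 37C. Detection reagent stopped reaction; luminescence read after 20 min as RLU.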

A short description of test [13]: A High-Content qHTS Against Drug Library for the Identification of Small Molecules that Inhibit DYT1 Early Onset Primary Dystonia-Associated Cell Pathology (AID 1645839; calls by dose curve; further: series mostly up to about 46 µM). The procedure, abridged:
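Induced EGFP-delE TorsinA cells are imaged after 48 h of compound treatment. Punctate fusion-protein distribution gives the %pathology value, while nuclei counts flag toxicity. Wild-type EGFP-hTOR1A cells define the normal pattern.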

The nature of test [14]: Counterscreen qHTS for small molecule stabilizers of the endoplasmic reticulum resident proteome: GLuc-NoTag assay (AID 1508627). Further: series mostly up to about 76 µM. The method in brief: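 Secreted GLuc lacking the SERCaMP modification is measured in SH-SY5Y cells exposed to compound for 19 h and then to thapsigargin (100 nM, 4 h) to deplete ER calcium; hits retested at 11 concentrations, up to 76.6 uM.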
(Counterscreens check selectivity or assay interference.)

Papain (Carica papaya), sequence (P00784 whole entry, looked up): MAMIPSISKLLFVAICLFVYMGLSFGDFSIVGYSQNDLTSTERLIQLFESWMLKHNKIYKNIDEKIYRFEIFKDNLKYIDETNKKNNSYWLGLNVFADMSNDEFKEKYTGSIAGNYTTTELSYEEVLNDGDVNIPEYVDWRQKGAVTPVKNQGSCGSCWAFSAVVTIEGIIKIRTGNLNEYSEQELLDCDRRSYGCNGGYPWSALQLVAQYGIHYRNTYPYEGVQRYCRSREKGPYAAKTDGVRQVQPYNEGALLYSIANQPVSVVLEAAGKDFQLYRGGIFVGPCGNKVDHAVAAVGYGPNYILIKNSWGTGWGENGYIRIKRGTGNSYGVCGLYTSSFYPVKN
Cytochrome P450 2D6 (Homo sapiens), sequence (P10635 whole entry, looked up): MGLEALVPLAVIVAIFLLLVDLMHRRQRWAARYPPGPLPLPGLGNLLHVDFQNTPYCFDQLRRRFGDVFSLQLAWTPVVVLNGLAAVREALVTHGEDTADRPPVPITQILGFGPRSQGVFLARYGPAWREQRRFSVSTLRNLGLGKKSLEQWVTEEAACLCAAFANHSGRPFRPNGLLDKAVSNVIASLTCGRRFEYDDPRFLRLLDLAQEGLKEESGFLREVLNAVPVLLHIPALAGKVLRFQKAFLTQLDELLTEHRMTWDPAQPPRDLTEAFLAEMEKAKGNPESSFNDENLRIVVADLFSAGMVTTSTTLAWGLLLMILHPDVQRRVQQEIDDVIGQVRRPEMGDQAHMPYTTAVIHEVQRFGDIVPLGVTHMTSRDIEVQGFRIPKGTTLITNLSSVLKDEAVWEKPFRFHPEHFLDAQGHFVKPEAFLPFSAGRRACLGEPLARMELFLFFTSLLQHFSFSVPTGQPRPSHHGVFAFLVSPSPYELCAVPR
Protein phosphatase 1D (Homo sapiens), sequence (O15297 whole entry, looked up): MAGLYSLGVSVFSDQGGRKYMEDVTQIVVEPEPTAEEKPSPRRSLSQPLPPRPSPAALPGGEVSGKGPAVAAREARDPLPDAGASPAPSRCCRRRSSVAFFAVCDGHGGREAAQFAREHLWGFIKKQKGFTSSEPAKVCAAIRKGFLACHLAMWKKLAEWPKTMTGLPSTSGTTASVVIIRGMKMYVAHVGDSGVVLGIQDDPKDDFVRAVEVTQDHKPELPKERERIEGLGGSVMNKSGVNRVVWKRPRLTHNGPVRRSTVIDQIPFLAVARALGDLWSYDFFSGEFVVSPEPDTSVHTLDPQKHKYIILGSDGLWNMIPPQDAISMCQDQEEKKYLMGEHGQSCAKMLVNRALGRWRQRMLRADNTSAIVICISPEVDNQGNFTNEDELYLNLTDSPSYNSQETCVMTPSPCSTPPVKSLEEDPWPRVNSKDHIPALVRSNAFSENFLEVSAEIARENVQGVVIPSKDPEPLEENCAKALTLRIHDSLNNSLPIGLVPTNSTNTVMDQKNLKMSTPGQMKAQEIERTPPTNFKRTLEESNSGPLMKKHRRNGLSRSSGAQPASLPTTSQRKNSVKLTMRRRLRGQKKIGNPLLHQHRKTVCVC
Calcium and integrin-binding protein 1 (Homo sapiens), sequence (Q99828 whole entry, looked up): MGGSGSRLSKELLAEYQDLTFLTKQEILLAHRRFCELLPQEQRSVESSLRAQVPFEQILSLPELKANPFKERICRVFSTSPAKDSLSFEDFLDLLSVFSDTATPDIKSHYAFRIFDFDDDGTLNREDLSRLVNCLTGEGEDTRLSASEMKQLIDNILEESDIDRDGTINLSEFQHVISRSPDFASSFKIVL
Cytochrome P450 2C9 (Homo sapiens), sequence (P11712 whole entry, looked up): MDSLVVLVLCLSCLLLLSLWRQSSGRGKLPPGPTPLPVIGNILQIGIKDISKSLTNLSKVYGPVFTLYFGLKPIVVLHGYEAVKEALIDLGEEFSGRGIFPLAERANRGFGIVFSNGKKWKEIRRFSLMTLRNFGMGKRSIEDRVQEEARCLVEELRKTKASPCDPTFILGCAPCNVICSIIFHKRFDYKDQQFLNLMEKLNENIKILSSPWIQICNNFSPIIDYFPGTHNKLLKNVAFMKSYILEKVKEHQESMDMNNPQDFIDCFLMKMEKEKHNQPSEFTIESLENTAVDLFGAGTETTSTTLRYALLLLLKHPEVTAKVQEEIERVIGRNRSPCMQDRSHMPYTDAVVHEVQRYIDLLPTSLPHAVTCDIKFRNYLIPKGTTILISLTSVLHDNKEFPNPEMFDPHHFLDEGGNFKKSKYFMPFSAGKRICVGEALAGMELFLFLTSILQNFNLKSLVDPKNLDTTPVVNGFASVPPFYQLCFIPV
N-terminal Xaa-Pro-Lys N-methyltransferase 1 (Homo sapiens), sequence (Q9BV86 whole entry, looked up): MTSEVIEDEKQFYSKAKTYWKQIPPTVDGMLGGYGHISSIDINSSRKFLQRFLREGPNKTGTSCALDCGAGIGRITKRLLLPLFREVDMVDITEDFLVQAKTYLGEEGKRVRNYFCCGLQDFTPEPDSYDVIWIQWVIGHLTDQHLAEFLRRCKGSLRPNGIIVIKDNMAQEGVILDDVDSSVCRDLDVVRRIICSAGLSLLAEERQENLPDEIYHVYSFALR

In the case of `CC(=O)O[C@H]1C(=O)[C@@]2(C)C([C@H](OC(=O)c3ccccc3)[C@]3(O)C[C@H](OC(=O)[C@H](O)[C@@H](NC(=O)c4ccccc4)c4ccccc4)C(C)=C1C3(C)C)[C@]1(OC(C)=O)CO[C@@H]1C[C@@H]2O` (stereo partly drawn), the Potency result in test [1], in test [2], in test [3] and in test [4] was “inactive” each time. For the same compound, the Potency in test [5] is 4.5 nM (active) and 5.9 nM (active); in [6] it was 5.1 nM (active) and 5.9 nM (active).

Consider `Cc1cc(O)c2c(c1)C(=O)c1cc(O)cc(O)c1C2=O`, for which the Potency entry (in [1]; in test [2]; in [3]; in the test with Papain (Carica papaya); in [5]; in test [6]) was “inactive” throughout. The Potency in [7] was 14.1 µM (active); in [8], 30.8 µM (active).

Turning to `O=C(CCc1ccc(O)cc1)c1c(O)cc(O)cc1O`, the Potency result (in test [1]; in [2]; in [3]; in test [4]; with Papain (Carica papaya); in test [5]) was “inactive” each time. In test [9], the outcome was inactive.

As for `CCCCCCCCOc1ccccc1C(=O)Nc1ccc(C(=O)OCC[N+](C)(CC)CC)cc1`, the result in test [10] was inactive. The Potency entry in [2], in [3] and in [4] was “inactive” in each case. Further, the Potency is 17.4 µM (active) in [11], 1.55 µM (active) in test [12] and 47.8 µM (active) in test [8].

Take `O=c1c(O)c(-c2ccc(O)cc2O)oc2cc(O)cc(O)c12`: the Potency entry in [1], in test [2], in test [3], in test [4] and in test [11] was “inactive” throughout.

As to `CN(C)[C@@H](CCOc1cccc2ccccc12)c1ccccc1`, the outcome in test [10] was inactive. Besides, the Potency result in [2], in test [3] and in [4] was “inactive” throughout. Also, the Potency in [11] was 347 nM (active) and 849 nM (active); in test [12] it was 15.5 µM (active) and 21.3 µM (active); in test [6], 23.7 µM (active).

For `NC(=NCc1ccccc1)NC(=O)c1nc(Cl)c(N)nc1N`, the Potency entry in test [1], in [2], in [3], in test [4] and in test [12] was “inactive” each time. Further, the result in test [9] was inactive. Further, the Potency in test [11] was 5.35 µM (active); in the test with Papain (Carica papaya), 31.6 µM (active); in [5], 13.2 µM (active); in test [6], 13.2 µM (active).

Take `Cc1cc(C2CCCCC2)n(O)c(=O)c1`: the compound was classed as inactive in [10]. For the same compound, the Potency entry in [3], in [4], in test [11] and in test [12] was “inactive” throughout. In addition, the Potency in test [5] is 5.8 µM (active) and 266 nM (active) and 7.42 µM (active); in test [6], 3.26 µM (active) and 266 nM (active) and 4.68 µM (active).

With `CN(C)CCCC1(c2ccc(F)cc2)OCc2cc(C#N)ccc21` (stereo not drawn), the Potency result (in [1]; in test [2]; in test [3]; in test [4]; with Papain (Carica papaya)) was “inactive” throughout. In addition, the result in test [9] was inactive.

As to `Nc1ccn([C@@H]2O[C@H](CO)[C@@H](O)C2O)c(=O)n1` (stereo partly drawn), the Potency entry in [1], in test [3], in test [4] and in [11] was “inactive” throughout. In addition, the Potency in [2] was 0.316 µM (active); in test [5] it was 0.0166 µM (active); in [6], 0.0166 µM (active).

For `CC(C)c1ccc2oc3nc(N)c(C(=O)O)cc3c(=O)c2c1`, the call in [10] was inactive. The Potency entry in test [3], in test [4], in [13], in test [5] and in test [6] was “inactive” throughout. Besides, the Potency in test [11] and in test [12] was 13.8 µM (active) each time.

Consider `Nc1nc(N)c(N=O)c(OCC2CCCCC2)n1`, for which the Potency entry in [1], in test [2], in test [3], in test [11] and in [12] was “inactive” throughout. In test [9], the outcome was inactive. The Potency in test [5] was 7.31 µM (active) and 4.68 µM (active); in [6], 6.51 µM (active).

In the case of `CCOC(=O)C(C)Oc1cccc2c(=O)n(CC(=O)Nc3ccc4c(c3)OCCO4)ccc12` (stereo not drawn), the Potency entry (in [1]; in [2]; in [3]; in test [4]; with Papain (Carica papaya); in test [5]) was “inactive” in each case. In addition, in test [6], the Potency entry was “inactive”. For the same compound, the result in [9] was inactive.

Turning to `O=C1CCc2ccc(OCCCCN3CCN(c4cccc(Cl)c4Cl)CC3)cc2N1`, the outcome in test [10] was inactive. Also, the Potency result in [2], in test [3], in test [4] and in [5] was “inactive” throughout.

Consider `CC1(C)CCC(C)(C)c2cc(NC(=O)c3ccc(C(=O)O)cc3)ccc21`, for which the Potency result in test [2], in test [3], in test [14], in test [4], in [11] and in [12] was “inactive” in each case.

With `O=c1ccc2ccc(O)c(O)c2o1`, the Potency entry in test [1], in test [2], in test [3], in test [4] and in [11] was “inactive” in each case.

With `O=C1NC(=O)C(c2ccccc2[N+](=O)[O-])=C1Nc1ccc(O)c(Cl)c1`, the Potency result in test [1], in [2], in test [3] and in [4] was “inactive” each time. The figures for the Potency in test [5] and in [6] were 13.2 µM (active) and 18.6 µM (active), respectively.

Consider `CC1(C)C(=O)N(CCN2CCC(C(=O)c3ccc(F)cc3)CC2)c2ccccc21`, for which the Potency result (in [1]; in test [2]; in [3]; in the test with Papain (Carica papaya)) was “inactive” throughout. Further, the outcome in test [9] was inactive.

`Cc1nccn1CC1CCc2c(c3ccccc3n2C)C1=O` (stereo not drawn): the Potency result in test [2], in [3], in test [4], in [13], in test [12] and in test [5] was “inactive” in each case. In addition, the Potency result in test [6] is “inactive”. Further, the Potency in [11] is 11 µM (active) and 13.5 µM (active).

Turning to `CC(C)[N+]1(C)[C@@H]2CC[C@H]1CC(OC(=O)C(CO)c1ccccc1)C2` (stereo partly drawn), the Potency entry in test [3] was “inactive”.

Turning to `CC(C)(S)[C@@H](N)C(=O)O`, the Potency result in [3] was “inactive”. Besides, the outcome in test [5] and in test [6] was “inactive [at 4.96 µM]” each time.
